# Source: PubChem BioAssay
# Calls of active or inactive are those of the source.
# Key:
# [1] = binders of probe aFSTL3 on microarray, primary screen, stem cell growth factor project, biochemical, small-molecule microarray, fluorescence 635/667 (AID 1064); conditions: higher = more signal;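 also: measures binding of the biotinylated anti-FSTL3 antibody to printed compounds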
# [2] = binders from COS7 lysate, DM2A8 probe, primary screen, torsin A project, cell lysate, small-molecule microarray, fluorescence 635/667 (AID 1065); conditions: higher = more signal, COS7 lysate expressing mutant human TOR1A
# [3] = binders of probe aFGF2 on microarray, primary screen, stem cell growth factor project, biochemical, small-molecule microarray, fluorescence 635/667 (AID 1067); conditions: higher = more signal;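 also: measures binding of biotinylated aFGF2 protein to printed compounds on slides; z-score merges feature fluorescence and signal-to-noise across triplicate slides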
# [4] = binders of probe aFGF10 on microarray, primary screen, stem cell growth factor project, biochemical, small-molecule microarray, fluorescence 635/667 (AID 1071); conditions: higher = more signal;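 also: score merges 667 nm spot intensity and signal to noise from triplicate slides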
# [5] = target: Neurogenic locus notch homolog protein 2 (Homo sapiens) (UniProt Q04721); experiment: Notch2 binders on small-molecule microarrays, primary screen, biochemical, small-molecule microarray, 635 nm fluorescence, stem cell growth factors (AID 1073); conditions: Notch2 binding, higher = more signal
# Chain of Neurogenic locus notch homolog protein 2 (Homo sapiens) (Q04721 whole entry, looked up, canonical isoform): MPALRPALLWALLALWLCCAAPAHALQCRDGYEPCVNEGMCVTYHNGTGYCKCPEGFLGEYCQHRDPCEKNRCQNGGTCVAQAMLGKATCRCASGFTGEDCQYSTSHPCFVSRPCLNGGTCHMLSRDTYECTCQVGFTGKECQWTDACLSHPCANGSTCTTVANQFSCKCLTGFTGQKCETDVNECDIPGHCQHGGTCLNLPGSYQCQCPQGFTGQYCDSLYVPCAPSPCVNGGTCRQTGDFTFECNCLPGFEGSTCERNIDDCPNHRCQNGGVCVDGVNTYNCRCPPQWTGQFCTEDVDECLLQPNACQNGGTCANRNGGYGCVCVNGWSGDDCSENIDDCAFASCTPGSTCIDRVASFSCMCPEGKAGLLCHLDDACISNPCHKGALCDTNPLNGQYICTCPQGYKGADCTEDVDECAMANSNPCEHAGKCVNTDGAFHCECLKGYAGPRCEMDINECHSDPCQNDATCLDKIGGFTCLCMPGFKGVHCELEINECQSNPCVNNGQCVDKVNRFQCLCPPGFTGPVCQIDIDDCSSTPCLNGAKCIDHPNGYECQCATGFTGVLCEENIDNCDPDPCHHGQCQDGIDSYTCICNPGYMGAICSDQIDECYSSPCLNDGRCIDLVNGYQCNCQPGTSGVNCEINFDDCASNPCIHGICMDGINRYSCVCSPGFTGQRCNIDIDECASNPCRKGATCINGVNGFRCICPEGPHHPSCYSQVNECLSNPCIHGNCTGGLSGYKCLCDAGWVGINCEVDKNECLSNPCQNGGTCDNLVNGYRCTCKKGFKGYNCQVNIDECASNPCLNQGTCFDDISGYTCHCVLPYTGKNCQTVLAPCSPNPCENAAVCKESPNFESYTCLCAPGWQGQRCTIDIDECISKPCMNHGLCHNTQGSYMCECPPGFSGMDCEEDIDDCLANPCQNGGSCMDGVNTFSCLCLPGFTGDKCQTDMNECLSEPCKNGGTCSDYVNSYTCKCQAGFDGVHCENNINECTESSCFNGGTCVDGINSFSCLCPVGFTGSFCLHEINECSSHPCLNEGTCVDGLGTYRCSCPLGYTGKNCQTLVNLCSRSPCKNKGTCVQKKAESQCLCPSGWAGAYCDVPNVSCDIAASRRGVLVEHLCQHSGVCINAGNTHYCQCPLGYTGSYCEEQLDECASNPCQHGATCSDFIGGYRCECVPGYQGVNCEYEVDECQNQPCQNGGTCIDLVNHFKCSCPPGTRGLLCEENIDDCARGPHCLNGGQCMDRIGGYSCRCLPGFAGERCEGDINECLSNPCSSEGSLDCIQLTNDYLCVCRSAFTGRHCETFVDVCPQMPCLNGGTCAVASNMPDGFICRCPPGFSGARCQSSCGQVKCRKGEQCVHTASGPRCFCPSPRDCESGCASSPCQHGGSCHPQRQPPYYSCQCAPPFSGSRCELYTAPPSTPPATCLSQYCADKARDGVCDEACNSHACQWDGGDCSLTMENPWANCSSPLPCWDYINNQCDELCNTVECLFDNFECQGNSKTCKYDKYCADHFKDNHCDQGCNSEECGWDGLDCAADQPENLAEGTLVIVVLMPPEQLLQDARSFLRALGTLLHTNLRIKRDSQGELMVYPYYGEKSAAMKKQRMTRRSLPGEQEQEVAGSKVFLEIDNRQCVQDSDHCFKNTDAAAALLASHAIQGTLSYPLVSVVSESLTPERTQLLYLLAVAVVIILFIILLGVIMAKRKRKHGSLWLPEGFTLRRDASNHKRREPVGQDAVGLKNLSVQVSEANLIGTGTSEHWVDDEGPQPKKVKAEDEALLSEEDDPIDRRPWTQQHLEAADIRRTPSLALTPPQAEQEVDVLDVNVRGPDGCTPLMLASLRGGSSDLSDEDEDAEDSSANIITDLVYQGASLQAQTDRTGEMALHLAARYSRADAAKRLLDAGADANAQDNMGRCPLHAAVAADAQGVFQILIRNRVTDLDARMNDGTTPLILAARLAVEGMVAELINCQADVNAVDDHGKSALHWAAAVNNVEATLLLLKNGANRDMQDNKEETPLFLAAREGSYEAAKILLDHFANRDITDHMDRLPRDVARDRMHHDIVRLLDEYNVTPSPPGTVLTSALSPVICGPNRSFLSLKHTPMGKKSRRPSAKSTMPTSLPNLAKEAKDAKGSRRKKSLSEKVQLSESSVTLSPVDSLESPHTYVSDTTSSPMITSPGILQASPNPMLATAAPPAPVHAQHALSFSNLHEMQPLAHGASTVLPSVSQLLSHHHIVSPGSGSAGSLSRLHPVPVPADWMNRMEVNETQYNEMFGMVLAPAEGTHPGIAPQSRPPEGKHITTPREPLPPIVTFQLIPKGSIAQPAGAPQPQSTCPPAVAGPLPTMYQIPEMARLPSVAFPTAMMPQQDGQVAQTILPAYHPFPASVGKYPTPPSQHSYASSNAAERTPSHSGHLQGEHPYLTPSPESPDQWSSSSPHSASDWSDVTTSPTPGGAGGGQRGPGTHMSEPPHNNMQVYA
# [6] = target: Pro-neuregulin-1, membrane-bound isoform (Homo sapiens) (UniProt Q02297); experiment: NRG1 binders on small-molecule microarrays, primary screen, psychiatric disease protein project, biochemical, small-molecule microarray, fluorescence 635/667 (AID 1075); conditions: NRG1 binding, 635 nm fluorescence, higher = more signal;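 also: score combines 667 nm spot fluorescence with signal to noise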
# Chain of Pro-neuregulin-1, membrane-bound isoform (Homo sapiens) (Q02297 whole entry, looked up, the tested form may be a part, canonical isoform): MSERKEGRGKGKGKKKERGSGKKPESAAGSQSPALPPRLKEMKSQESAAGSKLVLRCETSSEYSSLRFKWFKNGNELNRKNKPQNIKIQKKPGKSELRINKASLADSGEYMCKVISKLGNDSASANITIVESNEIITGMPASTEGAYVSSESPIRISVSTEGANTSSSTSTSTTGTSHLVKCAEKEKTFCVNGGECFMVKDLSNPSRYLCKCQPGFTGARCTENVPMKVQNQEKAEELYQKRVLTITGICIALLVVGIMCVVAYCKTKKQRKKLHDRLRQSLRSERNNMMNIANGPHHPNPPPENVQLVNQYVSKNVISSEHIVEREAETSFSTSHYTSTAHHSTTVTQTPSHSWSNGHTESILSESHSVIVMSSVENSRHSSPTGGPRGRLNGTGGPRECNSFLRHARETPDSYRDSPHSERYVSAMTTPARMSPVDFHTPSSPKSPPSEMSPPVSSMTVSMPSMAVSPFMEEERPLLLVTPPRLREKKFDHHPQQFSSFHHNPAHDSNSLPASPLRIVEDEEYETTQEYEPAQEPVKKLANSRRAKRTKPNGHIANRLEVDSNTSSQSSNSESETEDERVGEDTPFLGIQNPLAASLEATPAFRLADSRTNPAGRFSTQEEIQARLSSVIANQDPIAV
# [7] = test system: Neuregulin-1 EGF-like domain; experiment: binders of neuregulin-1 EGF-like domain, primary screen, biochemical, small-molecule microarray, 635 nm fluorescence (AID 1081); conditions: small-molecule microarray binding, higher = more signal;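 also: binding of the protein to compounds printed on small-molecule microarray slides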
# [8] = FRG1 promoter luciferase signal modulators, primary screen, FRG1 inhibition for FSHD, cell-based, C2C12 myotubes, firefly/Renilla luciferase, luminescence (AID 1084); conditions: higher = more signal, called active from +8 up or from −8 down
# [9] = binders of probe aFST on microarray, primary screen, stem cell growth factor project, biochemical, small-molecule microarray, fluorescence 635/667 (AID 1086); conditions: higher = more signal;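 also: score merges 667 nm fluorescence with signal-to-noise of each printed compound spot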
# [10] = binders of probe aHhip on microarray, primary screen, stem cell growth factor project, biochemical, small-molecule microarray, fluorescence 635/667 (AID 1087); conditions: higher = more signal;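 also: score merges spot fluorescence at 667nm with spot signal to noise ratio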
# [11] = test system: PRMT1 (protein arginine N-methyltransferase 1); experiment: PRMT1 binders on small-molecule microarrays, primary screen, biochemical, small-molecule microarray, 635 nm fluorescence (AID 1088); conditions: small-molecule microarray binding, higher = more signal;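 also: binding of Prmt1 protein to compounds spotted on small-molecule microarray slides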
# [12] = yeast growth modulation, basal conditions, primary screen, YJM789 clinical isolate, OD600, 24 h (AID 1089);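 also: growth of clinical yeast isolate S. cerevisiae YJM 789 seeded 1000 cells per well; test concentration not given here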; conditions: S. cerevisiae YJM789 growth, higher = more signal, called active from +8 up or from −8 down
# [13] = fission yeast growth modulation, primary screen, strain 972, OD600, 24 h, no modulator (AID 1090);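 also: basal condition with compound alone and no growth modifier present; test concentration not given here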; conditions: S. pombe 972 growth, higher = more signal, called active from +8 up or from −8 down
# [14] = S. cerevisiae growth modulation with rapamycin, primary screen, strain BY4716, OD600, 96 h (AID 1091); conditions: higher = more signal, called active from +8 up or from −8 down; also: test concentration not given here
# [15] = target: Torsin-1A-interacting protein 2 (Homo sapiens) (UniProt Q8NFQ8); experiment: LULL1 binders on small-molecule microarray, primary screen, cell lysate, human LULL1 lysate, 635/667 nm fluorescence (AID 1092); conditions: hLULL1 lysate binding, 635 nm fluorescence, higher = more signal;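 also: probe is lysate of COS7 cells overexpressing human LULL1; score merges per-feature 667 nm fluorescence with signal-to-noise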
# Chain of Torsin-1A-interacting protein 2 (Homo sapiens) (Q8NFQ8 whole entry, looked up): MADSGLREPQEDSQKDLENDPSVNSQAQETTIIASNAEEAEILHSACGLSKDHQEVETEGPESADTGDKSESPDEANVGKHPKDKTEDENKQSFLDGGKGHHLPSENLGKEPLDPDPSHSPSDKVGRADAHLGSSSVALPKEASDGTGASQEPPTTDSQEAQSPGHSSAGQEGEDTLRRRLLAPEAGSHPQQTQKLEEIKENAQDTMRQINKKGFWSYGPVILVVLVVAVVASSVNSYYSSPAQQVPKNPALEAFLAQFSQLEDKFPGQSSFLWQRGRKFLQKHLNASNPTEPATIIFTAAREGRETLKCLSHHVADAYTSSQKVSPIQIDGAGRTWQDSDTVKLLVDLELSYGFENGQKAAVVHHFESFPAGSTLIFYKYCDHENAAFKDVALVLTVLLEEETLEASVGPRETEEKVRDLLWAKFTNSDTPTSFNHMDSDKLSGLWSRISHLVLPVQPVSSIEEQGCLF
# [16] = E. coli growth modulation, two-sided OD650, primary screen, E. coli filamentation project, strain DRC41, 24 h (AID 1093); conditions: OD650, 24 h, higher = more signal, called active from +8 up or from −8 down;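 also: MC1000 strain lacking acrAB efflux and sulA so SOS filamentation is blocked; test concentration not given here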
# [17] = small-molecule microarray binders of probe aLefty2, primary screen, biochemical, biotinylated probe, 635/667 nm fluorescence (AID 1094); conditions: higher = more signal;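 also: score merges spot fluorescence near 667 nm with spot signal-to-noise ratio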
# [18] = test system: Noggin (protein binding on small-molecule microarray); experiment: Noggin binders on small-molecule microarray, primary screen, biochemical, 635/667 nm fluorescence (AID 1095); conditions: 635 nm fluorescence, higher = more signal;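 also: score merges 667 nm feature fluorescence with signal to noise over triplicate slides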
# [19] = target: Neurogenic locus notch homolog protein 3 (Homo sapiens) (UniProt Q9UM47); experiment: NOTCH3 binders on small-molecule microarray, primary screen, biochemical, 635/667 nm fluorescence (AID 1096); conditions: NOTCH3 binding, 635 nm fluorescence, higher = more signal
# [20] = small-molecule microarray binders of probe aEGFR, primary screen, biochemical, biotinylated probe, 635/667 nm fluorescence (AID 1097); conditions: higher = more signal;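 also: probe is a biotinylated anti-EGFR antibody binding compounds printed on slides; score combines fluorescence near 667 nm and signal to noise of each spot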
Compound,composite z-score [1],composite z-score [2],composite z-score [3],composite z-score [4],composite z-score [5],composite z-score [6],composite z-score [7],z-score [8],composite z-score [9],composite z-score [10],composite z-score [11],z-score [12],z-score [13],z-score [14],composite z-score [15],z-score [16],composite z-score [17],composite z-score [18],composite z-score [19],composite z-score [20]
C=CCC1=C[C@H]2[C@H]([C@@H]3C=C[C@]2(CC=C)C(=O)[C@]32CO2)[C@@]2(CO2)C1=O,0.076,1.28,-0.034,0.612,0.333,-0.35,0.319,-1.52 (inactive),0.501,0.0542,0.388,0.683 (inactive),-21.2 (active),-4.1 (inactive),0.756,2.54 (inactive),0.233,1.65,0.183,0.148
C=CC[C@]1(C(=O)O)N=C(c2ccc(OCCCO)cc2)O[C@H]1c1ccccc1,1.03,-0.269,-0.0985,-0.2,-0.0704,1.87,1.12,0.197 (inactive),0.0226,-0.169,0.707,-0.435 (inactive),-2.83 (inactive),-1.08 (inactive),3.29,0.597 (inactive),-0.0199,-1.1,-0.888,-0.0936
COc1cccc([C@@H]2[C@@H](C)CC[C@H]3C(=O)N4[C@H](c5cccc(OC)c5)[C@@H](C)CC[C@H]4C(=O)N23)c1,-0.197,0.683,-0.0355,0.483,1.01,0.25,0.285,-1.21 (inactive),0.0794,-0.0994,0.606,-2.34 (inactive),-1.46 (inactive),-0.616 (inactive),0.474,0.368 (inactive),-0.138,0.603,1.05,-0.0082
COc1ccc(CCN2C(=O)[C@@]3(c4ccc([N+](=O)[O-])cc4)CC(=O)N(CC45CC6CC(CC(C6)C4)C5)[C@@H]3c3ccc(CO)cc32)cc1,0.188,-0.063,0.0201,0.142,-0.18,0.978,0.956,-0.241 (inactive),-0.0561,-0.0296,1.55,0.0722 (inactive),-0.3 (inactive),-1.6 (inactive),2.09,-0.463 (inactive),0.141,-0.223,0.294,-0.109
C=C(/C(=C/C[C@@H](OC(=O)c1ccncc1)c1ccc(CO)o1)c1cnc2ccccc2c1)C(C)C,0.358,0.522,-0.0767,1.02,1.52,1.15,1.04,-0.493 (inactive),0.398,-0.0994,1.54,-0.0873 (inactive),-2.27 (inactive),-0.147 (inactive),1.1,1.23 (inactive),-0.0569,1.08,1.09,0.0009
Cc1ccc(N2C(=O)c3ccccc3[C@](C)(C(=O)NCC(C)C)[C@@H]2c2ccc(CO)cc2)nc1,0.572,-0.48,0.0988,-0.662,-1.02,-1.05,1.4,0.613 (inactive),-0.542,0.74,-0.644,0.42 (inactive),0.374 (inactive),1.43 (inactive),-1.71,-0.277 (inactive),0.456,-1.22,-1.62,0.32
O=C1OCCC/C=C\[C@H]2OC34C=CCN(CCN5CCOCC5)C(=O)[C@H]3N(CCCCCO)C(=O)[C@@H]4C12 (stereo not given in full),-0.0623,-0.658,-0.174,-0.156,-0.822,-0.179,0.65,1.48 (inactive),-0.676,-0.226,-0.706,-0.114 (inactive),-0.359 (inactive),-0.824 (inactive),-0.701,-0.763 (inactive),-0.221,-0.987,0.0233,-0.281
CO[C@H]1O[C@H](CO)[C@@H](OC(=O)CCc2ccccc2)[C@@H]2OC(=O)[C@H](Cc3cccc(Br)c3)C/C=C/C[C@@H](Cc3cccc(Br)c3)C(=O)O[C@@H]12,0.617,0.361,-0.139,-0.722,-1.2,0.964,-0.0592,-2.01 (inactive),0.0729,-0.134,0.922,-4.85 (inactive),-4.06 (inactive),3.62 (inactive),0.8,2.82 (inactive),-0.134,-0.6,-0.791,-0.186
CC(C)CNC(=O)[C@@]1(C)c2ccccc2C(=O)N(Cc2ccc(OC(F)(F)F)cc2)[C@H]1c1ccc(CO)cc1,1.39,-0.37,-0.0149,-0.925,-1.71,-0.81,0.257,-3.49 (inactive),-0.291,-0.353,-0.379,-0.545 (inactive),-0.808 (inactive),-0.53 (inactive),0.932,1.52 (inactive),0.117,-1.13,-1.27,-0.112
C#CCNC(/C=C/c1ccccc1)CO (stereo not given),-0.383,0.329,-0.0973,0.41,0.495,-0.21,-0.0021,-0.156 (inactive),0.155,-0.0237,0.142,1.11 (inactive),0.64 (inactive),1.24 (inactive),0.0064,-0.852 (inactive),-0.0668,0.381,0.447,-0.135
COCCOC(=O)N1C(=O)[C@@]2(c3cc(C#CCNC(N)=O)ccc31)[C@H](C(=O)N1CCCCCCC1)[C@H]1C(=O)O[C@H](c3ccccc3)[C@H](c3ccccc3)N1[C@@H]2c1ccccc1OCCO,2.42,0.288,0.129,0.452,1.38,1.03,1.05,-0.556 (inactive),1.29,0.851,1.2,1.42 (inactive),-0.922 (inactive),3.58 (inactive),2.05,-0.698 (inactive),0.957,0.601,1.04,0.295
COCCCNC(=O)[C@@]1(Sc2ccc(C)cc2)CC(=O)N(Cc2cc(C(F)(F)F)cc(C(F)(F)F)c2)[C@@H]1c1ccc(CO)cc1I,1.12,-0.181,-0.147,-0.811,-1.43,2.17,1.35,-0.925 (inactive),-0.265,1.67,-0.217,-1.27 (inactive),-3.56 (inactive),0.0085 (inactive),1.46,0.486 (inactive),-0.105,-1.76,-0.973,-0.288
C=CC[C@]1(C(=O)OC)N=C(c2ccc(OCCCO)cc2)O[C@H]1c1ccccc1CN=[N+]=[N-],2.1,0.164,-0.0004,-0.564,-0.543,0.391,0.863,-1.55 (inactive),0.629,-0.0994,0.828,-0.664 (inactive),-2.28 (inactive),-0.723 (inactive),1.37,1.37 (inactive),0.4,-0.101,-0.823,-0.0828
[N-]=[N+]=NCc1ccccc1C[C@]1(C(=O)N2CCCCC2)N=C(c2ccc(OCCCO)cc2)O[C@H]1c1ccccc1CN=[N+]=[N-],-0.0017,0.759,0.0342,0.765,0.776,1.63,1.19,-1.62 (inactive),1.29,0.142,1.55,0.551 (inactive),0.118 (inactive),8.36 (active),3.35,-0.004 (inactive),-0.0041,0.686,1.14,-0.0703
C#CCCCON=C1C[C@@H](O)[C@@H](O)[C@@H]2[C@@H]3C(=O)N(Cc4ccc5c(c4)OCO5)C(=O)[C@@H]3CC[C@H]12,-0.264,0.933,-0.0533,0.716,0.624,0.662,0.695,0.523 (inactive),-0.0042,-0.342,1.01,-0.216 (inactive),0.518 (inactive),-0.257 (inactive),2.79,0.523 (inactive),-0.0835,1.66,0.513,-0.02
CC[C@@H]1C=C(C(=O)O)[C@H](c2ccccc2)N1S(=O)(=O)c1ccc([N+](=O)[O-])cc1,0.0455,-0.0271,-0.0669,0.223,0.989,1.86,1.08,-2.22 (inactive),0.13,-0.0831,0.372,0.308 (inactive),-0.434 (inactive),0.632 (inactive),3.38,-1.86 (inactive),0.0634,-0.297,0.481,0.0276
C=CCN(C(=O)C1N(c2ccc(CCO)cc2)C(=O)C2C(C(=O)O)C3C=CC21O3)C(C)(C)C (stereo not given),1.73,-1.15,-0.243,-2.12,-2.34,-0.367,0.915,0.4 (inactive),-1.08,-0.403,-1.91,-0.696 (inactive),-1.89 (inactive),-0.569 (inactive),1.94,2.89 (inactive),-0.014,-3.2,-1.92,-0.356
O=C(NCc1ccccc1)[C@@]1(Cc2ccccc2)COC(c2ccc(OCCCO)cc2)=N1,0.618,0.0094,-0.255,0.0532,0.46,1.51,1.19,-3.27 (inactive),0.792,0.113,1.41,1.51 (inactive),-1.24 (inactive),36.4 (active),3.11,0.624 (inactive),0.188,-0.629,-0.0046,-0.054
CCCC[C@@H]1C[C@H]1[C@@H](NC(=O)c1ccccc1)c1ccccc1C(F)(F)F,0.135,0.281,0.149,0.189,1.13,1.97,0.828,0.822 (inactive),0.819,-0.189,1.03,0.261 (inactive),0.367 (inactive),0.0237 (inactive),3.38,0.151 (inactive),0.198,0.0984,0.961,-0.123
C[N+](C)(C)CCCC[C@@H]1NC(=O)[C@H]2C[C@@H](C(=O)NCc3ccc(F)cc3)[C@@H](c3cccc(OCCO)c3)N2C1=O,0.466,1.02,-0.149,-0.579,-0.607,0.594,1.22,0.106 (inactive),0.231,0.0176,1.47,-1.69 (inactive),-1.62 (inactive),-0.736 (inactive),0.823,0.973 (inactive),-0.166,1.62,0.716,-0.118
